Screens as filed in PubChem.
Rows were chosen to be rich in hits. Some 21% of all compounds tested hit in one or more screens of this group.
NS1 inh: influenza NS1 inhibition | Potency, µM (series often up to 46.1 µM) | 270,000 tested, 0.4% active | AID 2326; note: actives are rising curves; nearly all actives have a fitted effect of over 50% in size
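In this qHTS, NS1 from influenza A is expressed in budding yeast, where it slows growth. Cells are switched from glucose to 2% galactose medium (pH 6.0, -URA), treated with compound, and growth recovery is read at OD600.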
CHX counter: counter-screen hit for Shiga toxin inhibitors, cycloheximide; cell reporter, cycloheximide protein synthesis inhibition counterscreen; 300,000 tested, 12% active; max response, %; in the data active = max response mostly above about 13%, no sharp cut-off; inactive = mostly below about 14%; note: read at 38.3 µM for the half of the compounds with a filed dose
SARS PLP yeast: blocks SARS-CoV papain-like protease in a yeast assay; S. cerevisiae expressing SARS-CoV PLpro, growth rescue; Potency, µM (highest dose often 32.9 µM), actives largely listed as activators; 330,000 tested, 0.19% active; note: nearly all actives have a fitted effect of over 55% in size
Pf growth 48h: inhibits P. falciparum growth in the first generation, 48 h. AID 504832. P. falciparum luciferase growth in erythrocytes, 48 h. Potency, µM (highest dose often 28.7 µM), actives largely listed as inhibitors. 310,000 tested, 5.9% active; active = well fitted inhibition curve with a large enough effect; inconclusive = small, poorly fitted or top-dose-only effect, or another doubt; inactive = no such curve, though single readings can be large or run the other way
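Here the parasites carry a stable luciferase gene and grow inside erythrocytes in Albumax-based RPMI medium with compound for one erythrocytic cycle. Activity is scored as loss of luminescent signal.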
Shiga inhibitor: inhibitors of Shiga toxin in Vero cells; Vero cells, Shiga toxin protein synthesis inhibition reporter; inhibition, % at 38.7 µM; 290,000 tested, 9.2% active; in the data active = inhibition mostly above about 28%, no sharp cut-off; inactive = mostly below about 43%
Pf growth 96h: inhibits malaria parasite growth, 96 h. P. falciparum luciferase reporter growth, 96 h. Potency, µM (series often up to 28.7 µM), hits mostly inhibitors. 320,000 tested, 6.9% active. AID 504834; active = well fitted inhibition curve with a large enough effect; inconclusive = small, poorly fitted or top-dose-only effect, or another doubt; inactive = no such curve, though single readings can be large or run the other way
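96 h incubation, 37 C, 5% CO2, of luciferase-reporter P. falciparum-infected RBCs (2% hematocrit, 0.05% parasitemia final) with test compounds; endpoint luminescence.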
Large screens that a line does not name were inactive. Unless noted, calls come from the whole dose curve.

COc1ccc(/C=N/NC(=O)c2ccoc2C)cc1OC	CHX counter 43, Shiga inhibitor 115
CC(=O)c1ccc(N(C(=O)c2ccco2)C(C(=O)NC2CCCC2)c2cccs2)cc1 (configuration not stated)	CHX counter 28.5, Pf growth 48h inconclusive, Pf growth 96h inconclusive
COC(=O)C1CSC(C(=O)OC)N1C(=O)Nc1ccc(Cl)cc1 (configuration not stated)	none
CC[C@H]1OC(=O)[C@H](C)[C@@H](O[C@H]2C[C@@](C)(OC)[C@@H](O)[C@H](C)O2)[C@H](C)[C@@H](O[C@@H]2O[C@H](C)C[C@H](N(C)C)[C@H]2O)[C@](C)(O)C[C@@H](C)C(=NOCOCCOC)[C@H](C)[C@@H](O)[C@]1(C)O	Pf growth 96h inconclusive
Cc1ccc(NC(=O)CCCc2ccccc2)nc1	CHX counter 44, Shiga inhibitor 89
CCOC(=O)CNc1ccc2c(c1)OCO2	Pf growth 48h inconclusive
Nc1ccc(C(=O)Nc2cccc(N)c2)cc1	CHX counter 20, Shiga inhibitor 77
C=CCN1C(=S)CC(c2ccccc2)=Nc2ccccc21	Pf growth 48h inconclusive, Pf growth 96h inconclusive
CC(C)Cn1c(SCC(=O)N2CCOCC2)nc2ccccc2c1=O	Pf growth 96h inconclusive (no result: NS1 inh, CHX counter, Shiga inhibitor)
CCCCOc1ccc(CN(CCO)CCO)cc1[N+](=O)[O-]	CHX counter 49.9, Shiga inhibitor 124.6
O=C(NCCCCc1ccccc1)c1ccccc1Cl	CHX counter 24, Shiga inhibitor 58 (no result: NS1 inh)
Cc1ccc(S(=O)(=O)NC(=O)Nc2ccccc2)cc1	Pf growth 96h 6.6µM
COC(CNC(=O)CNC(=S)N(Cc1ccccc1)Cc1cccnc1)OC	none (no result: NS1 inh)
C#CCOCCOCCOCCNc1nc(N2CCN(C(=O)[C@H]([C@@H](C)CC)n3cc([C@@H](N)CC(C)C)nn3)CC2)nc(N2CCN(C(=O)[C@H](Cc3ccc(O)cc3)n3cc([C@@H](N)C(C)CC)nn3)CC2)n1 (some centres not stated)	Pf growth 48h 5.22µM, Pf growth 96h 5.22µM
COc1ccc(OC)c(/C=N/NC(=O)c2[nH]nc3c2CCc2ccccc2-3)c1	none
CCCCC(=O)NC(NC(=S)N1CCOCC1)C(Cl)(Cl)Cl (configuration not stated)	Pf growth 48h 8.3µM (no result: Pf growth 96h)
Cc1cc(N/N=C/c2ccc(F)cc2)nc(NCc2ccccc2)n1	CHX counter 22.4, Pf growth 48h 0.415µM, Shiga inhibitor 45.8, Pf growth 96h inconclusive
COc1cc(C(=O)NC(C)CCn2cccn2)ccc1OC1CCN(C(C)=O)CC1 (configuration not stated)	Pf growth 96h inconclusive
O=C(COC(=O)c1cc(S(=O)(=O)N2CCOCC2)ccc1F)c1ccccc1	none (no result: NS1 inh, CHX counter, Pf growth 48h, Shiga inhibitor, Pf growth 96h)
CCN(c1ccccc1)S(=O)(=O)c1cc(C(=O)NCC(c2ccco2)N2CCCCC2)ccc1C (configuration not stated)	none (no result: NS1 inh, CHX counter, Pf growth 48h, Shiga inhibitor, Pf growth 96h)
C/C(=N\NC(=O)c1cccc(F)c1)c1ccc(Br)s1	CHX counter 39, Pf growth 48h inconclusive, Pf growth 96h 3.7µM
Cc1cccn2c(=O)c(/C=C(\C#N)C(=O)NCc3ccco3)c(N3CCCCC3)nc12	Pf growth 48h inconclusive, Pf growth 96h 2.9µM
c1ccc(OCCOc2ncnc3ccccc23)cc1	CHX counter 37, Shiga inhibitor 93, Pf growth 96h inconclusive
Cc1cccc(NC(=O)c2ccc(Cl)c(S(=O)(=O)N3CCCC3)c2)n1	CHX counter 54, Pf growth 48h inconclusive, Shiga inhibitor 59, Pf growth 96h 7.4µM
CCOC(=O)N1CCN(C(=O)c2ccc3c(c2)N(Cc2cccc(Cl)c2)C(=O)c2ccccc2S3=O)CC1 (configuration not stated)	Pf growth 48h 7.4µM
Cc1ccc(-c2csc3ncn(Cc4ccc(C(=O)O)cc4)c(=O)c23)cc1C	Pf growth 96h 11.7µM
CCCCN(Cc1nc2ccccc2c(=O)[nH]1)C(=O)c1nn(C)c(=O)c2ccccc12	Pf growth 96h inconclusive (no result: NS1 inh, CHX counter, Shiga inhibitor)
O=C(Nc1ccc(-c2nc3ccccc3c(=O)o2)cc1)c1ccco1	none
CCOC(=O)c1cc2cc(OC)ccc2[nH]1	CHX counter 49, Shiga inhibitor 110
Cc1cc(C(C)(C)C)ccc1OC(=O)C1=CC=CN2CCS(=O)(=O)N=C12	none (no result: NS1 inh, CHX counter, Shiga inhibitor)
CC(C)(C)C(=O)Cn1c(=N)n(Cc2ccccc2)c2ccccc21	Pf growth 48h 13µM, Pf growth 96h inconclusive
COc1ccc(CNC(=O)c2ccc(Cn3cc(Br)cn3)o2)cc1	none
